CYP2C9 act: activators of human CYP2C9 | P11712 | recombinant CYP2C9, luciferin-H conversion, luminescence; hits give high values; factor 1 = untreated enzyme, 0 = blocked | activation factor at 5 µM | actives 1.4% (n = 96,000) | AID 1024;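 active = activation factor of 2 or more for CYP2C9 at a 5 µM dose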
CYP2C9 inhib: inhibitors of human CYP2C9. P11712. CYP2C9 Supersomes, luciferin-H conversion, luminescence. inhibition, % at 5 µM. actives 20% (n = 96,000);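 active = blocking of liver enzyme CYP2C9 beyond about 50% at 5 µM, limit read from the data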
CYP2C19 act: cytochrome P450 2C19 (human) activation | 96,000 tested, under 10 active | activation factor at 5 µM | AID 1025 | recombinant CYP2C19, luciferin-H EGE luminescence; hits give high values; 0 = fully inhibited enzyme, 1 = untreated enzyme;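 active = activation factor of at least 2 at 5 µM in the primary screen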
Cav3 T inh: blocks human Cav3.2 T-type calcium channel; AID 449739; actives 4% (n = 100,000); O95180; B-score at 10 µM; Cav3.2-expressing cells, Fluo-4 calcium fluorescence FDSS; hits give low values;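 active = single-dose well whose peak fluorescence ratio is a statistical outlier from its plate by either plate-standardised score or position-corrected B-score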
CYP2C19 inh: blocks human cytochrome P450 2C19. actives 21% (n = 96,000). CYP2C19 Supersomes, luciferin-H EGE luminescence, 30 min. inhibition, % at 5 µM;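 active = CYP2C19 inhibition above a set limit at 5 µM in the primary screen, cut at about 50% in these data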
Of the large screens only hits and unclear results are named; the others gave an inactive call. An excerpt weighted towards active compounds, which were near 27% of everything screened.

CC(C)Cn1c(N)c(C(=O)COC(=O)C2=COCCO2)c(=O)n(C)c1=O	none (no result: CYP2C9 act, CYP2C9 inhib, CYP2C19 act, CYP2C19 inh)
Cc1ccc(OCc2ccc(C(=O)N3CCOCC3)cc2)cc1C	CYP2C19 inh 71
Cc1c(C(=O)NCc2ccc3c(c2)OCO3)oc2ccccc12	Cav3 T inh -5.6 (no result: CYP2C9 act, CYP2C9 inhib, CYP2C19 act, CYP2C19 inh)
CCOC(=O)CN1C(=O)C(O)(CC(=O)c2ccc3c(c2)CCCC3)c2ccccc21 (centres undefined)	Cav3 T inh -7.26 (no result: CYP2C9 act, CYP2C9 inhib, CYP2C19 act, CYP2C19 inh)
CCCn1c(SCc2nc(-c3cccs3)no2)nnc1-c1ccncc1	CYP2C19 inh 56.4
COc1ccc(C2CC(c3ccccc3C)n3nc(N)nc3N2)cc1 (centres undefined)	CYP2C19 inh 57
Cn1c(SCC(=O)N2CCc3ccccc32)nnc1C1CC1	CYP2C19 inh 76.2
Cc1nc(N2CCN(Cc3ccccc3)CC2)nc2c1C(=O)CC(c1ccco1)C2 (centres undefined)	CYP2C9 inhib 54
Cc1cccc(C2Nc3ccccc3C(=O)N2CCc2ccccc2)n1 (centres undefined)	CYP2C9 inhib 61, CYP2C19 inh 61
CCOC(=O)C(=O)/C(=C\N(C)C)c1onc(-c2c(Cl)cccc2Cl)c1C(=O)OC	CYP2C9 inhib 91, CYP2C19 inh 55 (no result: Cav3 T inh)
C=CCOc1cccc(C2C(C(=O)c3ccco3)=C(O)C(=O)N2CCN2CCOCC2)c1 (centres undefined)	none
CCOc1ccc(NC(=O)C2CCCN(S(=O)(=O)c3cccc4nsnc34)C2)cc1 (centres undefined)	none
O=C(c1ccccc1Sc1cccc2ccccc12)N1CCOCC1	none (no result: CYP2C9 act, CYP2C9 inhib, CYP2C19 act, CYP2C19 inh)
COCCn1c(Cc2ccccc2)nnc1SCC(=O)N(C)C	none
CCc1nnc(NC(=O)CSc2nnc(COc3ccc(C)cc3)n2-c2ccccc2)s1	none
Cc1ccc(S(=O)(=O)N2CCOCC2)cc1C(=O)N1CCOCC1	none
Cc1cccc(Nc2nc(N)nc(CN3CCN(c4ccc(F)cc4)CC3)n2)c1	CYP2C9 inhib 59, CYP2C19 inh 55
COc1cccc(C(CC(=O)NCc2ccco2)NS(=O)(=O)c2ccc(C)cc2)c1OC (centres undefined)	CYP2C19 inh 81 (no result: Cav3 T inh)
Cc1cc(C)nc(N2CCC(C(=O)Nc3cccc(C(F)(F)F)c3)CC2)n1	Cav3 T inh -4.2
O=C(Nc1ccccc1C(=O)Nc1ccccc1C(=O)NCc1ccco1)c1ccco1	none
CC(C)c1cc(C(F)(F)F)n2nc(C(=O)Nc3ccc4c(c3)OCO4)cc2n1	none
Cc1nn(C)cc1C1Nc2ccccc2C(=O)N1O (centres undefined)	none (no result: CYP2C9 act, CYP2C9 inhib, CYP2C19 act, CYP2C19 inh)
CCN(CC)C(=O)C(=O)c1cccn1-c1cccc(-n2cccc2C(=O)C(=O)N(CC)CC)c1C#N	none
COc1ccc(C2OC34CCCCC3C(C#N)(C#N)C2(C#N)C(=N)O4)cc1 (centres undefined)	none
COc1cccc(C2CC(=O)N3CN(c4ccccc4F)CSC3=C2C#N)c1 (centres undefined)	CYP2C9 inhib 84, CYP2C19 inh 68
CCC(C)[C@@H](C(=O)N1CCNCC1)n1cc(CCCN=C(N)N)nn1 (some centres undefined)	none (no result: CYP2C9 act, CYP2C9 inhib, CYP2C19 act, CYP2C19 inh)
CCO[C@H]1OC(C(=O)Nc2ccccc2)=C[C@@H](c2cn(C(C)=O)c3ccccc23)[C@@H]1CCCO	none (no result: CYP2C9 act, CYP2C9 inhib, CYP2C19 act, CYP2C19 inh)
O=C(Nc1ccc(S(=O)(=O)N2CCCC2)cc1)C1COc2ccccc2O1 (centres undefined)	none (no result: CYP2C9 act, CYP2C9 inhib, CYP2C19 act, CYP2C19 inh)
COc1cccc(NC(=O)OCCN2CCN(Cc3ccccc3)CCC2=O)c1	none (no result: CYP2C9 act, CYP2C9 inhib, CYP2C19 act, CYP2C19 inh)
CCOc1cc(C(=O)NCc2ccncc2)cc(OCC)c1OCC	CYP2C9 inhib 92, CYP2C19 inh 84
COc1ccc(S(=O)(=O)N2CCN(CCC(=O)Nc3ccccc3F)CC2)cc1	CYP2C9 inhib 94.5, CYP2C19 inh 87.0
O=C(CS(=O)(=O)Cc1ccccc1)Nc1ccc(S(=O)(=O)N2CCCCCC2)cc1	Cav3 T inh -7.14
CCOC(=O)Cc1nnc2c(Nc3ccccc3F)nc3nonc3n12	none
CN(CCNC(=O)c1ccc(N2CCCC2=O)cc1)CCc1ccccc1	none (no result: CYP2C9 act, CYP2C9 inhib, CYP2C19 act, CYP2C19 inh)
CCN1C(=O)c2cccc3c(S(=O)(=O)NCc4ccco4)ccc1c23	none (no result: CYP2C9 act, CYP2C9 inhib, CYP2C19 act, CYP2C19 inh)
COc1cccc(-c2noc(C(C)n3nc(C)c([N+](=O)[O-])c3C)n2)c1 (centres undefined)	CYP2C9 inhib 55
COc1cccc(OCCOc2c(OC)cccc2OC)c1	CYP2C19 inh 95
c1ccc(CNc2cnccn2)cc1	none (no result: CYP2C9 act, CYP2C9 inhib, CYP2C19 act, CYP2C19 inh)
O=C1c2ccccc2OC2(C=Cc3ccccc3O2)N1Cc1ccccc1 (centres undefined)	CYP2C9 inhib 94.1, CYP2C19 inh 97.1 (no result: Cav3 T inh)
COC(=O)c1ccc(C(c2c(N)n(CC(C)C)c(=O)[nH]c2=O)N2CCN(c3ccccc3)CC2)cc1 (centres undefined)	Cav3 T inh -5.9
COc1ccc(-c2nnc(SCC(=O)N3CCOCC3)o2)cc1OC	none
C(=N\n1cnnc1)/c1cn(Cc2ccccc2)c2ccccc12	CYP2C9 inhib 65.9, CYP2C19 inh 84.6
COc1ccc(Cn2nnnc2C(c2ccccc2)N2CCN(C3CCCC3)CC2)cc1 (centres undefined)	CYP2C19 inh 78
Cc1cccc(C(=O)Nc2ccccc2C(=O)OCc2c(C)noc2C)c1	CYP2C9 inhib 86.2
CCOc1cc(-c2nc(-c3ccncc3)no2)cc(OCC)c1OCC	CYP2C9 inhib 77, CYP2C19 inh 61
O=C(c1ccccc1)N(Cc1ccccc1)c1ccccn1	CYP2C19 inh 57.3
Cc1[nH]c2ccccc2c1SCCN	none (no result: CYP2C9 act, CYP2C9 inhib, CYP2C19 act, CYP2C19 inh)
O=C(Cc1cn2ccsc2n1)Nc1ccccc1Oc1ccccc1	CYP2C9 inhib 70, CYP2C19 inh 80
CCOc1ccc(N(CC(=O)NCc2cccc(OC)c2)S(=O)(=O)c2c(C)noc2C)cc1	CYP2C19 inh 60
CN(C)CCC(=O)NCC1OCCc2ccccc21 (centres undefined)	none (no result: Cav3 T inh)
N=c1c(-c2nc3ccccc3[nH]2)cc(C(=O)c2cccs2)nn1-c1ccc(Cl)cc1	none (no result: CYP2C9 act, CYP2C9 inhib, CYP2C19 act, CYP2C19 inh)
CCCn1cnc2c1c(=O)n(CCCCC(C)=O)c(=O)n2C	none (no result: CYP2C9 act, CYP2C9 inhib, CYP2C19 act, CYP2C19 inh)
CN1CCN(c2nc(-c3ccccc3)cc(C(F)(F)F)n2)CC1	CYP2C19 inh 50.0
CNC(=O)C1CC(=O)N(c2ccc(C)cc2)C1 (centres undefined)	Cav3 T inh -3.77
CCOC(=O)Cn1nnnc1C(C(C)C)N(Cc1cc2c(C)cc(C)cc2[nH]c1=O)C1CCCC1 (centres undefined)	none (no result: CYP2C9 act, CYP2C9 inhib, CYP2C19 act, CYP2C19 inh)
COc1cc(C2CC(=O)N3CN(c4ccccc4C)CSC3=C2C#N)cc(OC)c1OC (centres undefined)	CYP2C9 inhib 64
CCOC(=O)c1ccc(NC(=O)Cn2cc3c(n2)CCC(C)C3)cc1 (centres undefined)	none
CCC(C)N(C(=O)CSc1nc(-c2ccccc2)cs1)C1CCS(=O)(=O)C1 (centres undefined)	CYP2C9 act 2.5
Cc1onc(-c2ccccc2)c1C(=O)NCCc1c[nH]c2ccccc12	CYP2C9 inhib 56.4, CYP2C19 inh 58.6
Cc1cc(NC(=O)c2cccc(F)c2)ncc1NC(=O)c1ccco1	CYP2C9 inhib 63.4, CYP2C19 inh 96.2
COc1ccc(S(=O)(=O)N2CCC(O)(c3ccc4c(c3)OCO4)CC2)cc1	none
CCCC(C)C(=O)Nc1ccc2c(c1)OCCO2 (centres undefined)	none

Source: PubChem BioAssay (several laboratories)
